{"source": "PubChem BioAssay (NCI)", "note": "Where “and” joins values, the source holds several entries; their conditions need not be identical. Identical values can stand only once. The panel holds about 83,000 compounds, 20% with a hit somewhere; the sample as a whole holds those more often.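 Plates (96-well) were seeded with cells, treated with compound at one concentration, and incubated for 48 hours before percent growth was determined.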 Unmarked numbers belong to inactive results. Calls of active or inactive are those of the source. Rule for the calls: active = growth percent below 10; inactive = the rest."}
{"tested_on": "MDA-MB-468 breast", "experiment": "NCI-60 one-dose screen, 48 h (100 = growth as untreated, 0 = no growth, -100 = all killed)", "settings": "10 µM unless noted"}
{"smiles": "CCOC(=O)NC(Cc1ccccc1)c1ccccc1", "note": "(stereo not given)", "growth": "106%"}
{"smiles": "CC1=C2C(=C[C@@](C)(COS(N)(=O)=O)[C@@H]2O)C(=O)[C@](C)(O)C12CC2", "growth": "-34% (active)"}
{"smiles": "CC(C)(C)NC(=O)C(OC(=O)c1cccc(Cl)c1)c1ccc(Cl)cc1", "note": "(stereo not given)", "growth": "87.9%"}
{"smiles": "Cc1ccc(N=Nc2ccccc2)cc1", "growth": "95.2%"}
{"smiles": "CCN1C(=O)N(CC)C2C1NN=c1s/c(=C\\c3ccc(F)cc3)c(=O)n12", "note": "(stereo not given)", "growth": "11.9%"}
{"smiles": "OC(c1cc(-c2ccc(C(F)(F)F)cc2)nc(-c2ccc(C(F)(F)F)cc2)c1)C1CCCCN1", "note": "(stereo not given)", "growth": "-85.1% (active)"}
{"smiles": "COC(=O)c1nc(-c2ccccc2)oc1S(=O)(=O)N1CCC(C(N)=O)CC1", "growth": "-14.6% (active)"}
{"smiles": "C(=N\\Nc1ncnc2sc3c(c12)CCNC3)/c1cccc2ccccc12", "growth": "72.1%"}
{"smiles": "COc1ccc(Nc2ncc(C(N)=O)c(NCCCNC(=O)C3CCC3)n2)cc1", "growth": "33.1%"}
{"smiles": "CCN(CC)CCCC(C)Nc1ccnc2cc(Oc3ccccc3)ccc12", "note": "(stereo not given)", "growth": "31.5% and 70.2%"}
{"smiles": "COc1cc(Cn2c(SCCC(=O)Nc3ccc(F)cc3)nc3ccccc3c2=O)cc(OC)c1OC", "growth": "88.1%"}
{"smiles": "CC1=C(CCC(C)NCc2ccc(OCCCN3CCCCC3)cc2)C(C)(C)CCC1", "note": "(stereo not given)", "growth": "-92.7% (active)"}
{"smiles": "COc1cc(OC)cc(C(=O)Nc2cc(-c3cccnc3)nc(NCCCN3CCOCC3)n2)c1", "growth": "83.2%"}
{"smiles": "CCCCn1c(Cc2ccc(Cl)cc2)nc2cc(OC)c(OC)cc2c1=O", "growth": "58.6%"}
{"smiles": "COc1ccc(Oc2ccccc2NC(=O)CNC(=O)c2cccc3ccccc23)cc1", "growth": "23.7% [5 µM]"}
{"smiles": "COc1cccc(-c2ccc3c(c2)C2CCN(Cc4ccccc4)C3C2)c1", "note": "(stereo not given)", "growth": "67.9%"}
{"smiles": "CCOC(=O)/C(C#N)=C1/C(=O)Nc2ccccc21", "growth": "134%"}
{"smiles": "COc1cccc2cc(-c3cc4ccccc4[nH]3)/c(=N/C(=S)Nc3ccccc3)oc12", "growth": "79.1%"}
{"smiles": "CCOC(=O)c1ccc(NC(=O)Nc2ncc(Cl)cc2Cl)cc1", "growth": "95.1%"}
{"smiles": "c1cnc2c(-c3nc4ccc5[nH]ncc5c4c4c3CCCC4)c[nH]c2c1", "growth": "10.9%"}
{"smiles": "Cc1cccc(C)c1NCc1nnc(-c2ccc(O)cc2)o1", "growth": "96.2%"}
{"smiles": "O=C(CSc1nccc(Nc2cccc3ccccc23)n1)c1ccc(Cl)cc1", "growth": "98.5%"}
{"smiles": "COc1ccc2c(c1)c(-c1nc(-c3cn(C)c4ccncc34)cs1)cn2C", "growth": "-28.4% (active)"}
{"smiles": "Nc1cccc(NC(=O)C(=O)Nc2cccc(N)c2)c1", "growth": "117%"}
{"smiles": "COc1ccc2nc3cc(Cl)ccc3c(NCCNCC(O)CO)c2c1", "note": "(stereo not given)", "growth": "-8.61% (active)"}
{"smiles": "O=C(/C=C/c1cn(-c2ccccc2)nc1-c1cccc(Nc2ccnc3cc(Cl)ccc23)c1)c1ccc2c(c1)OCO2", "growth": "68.2%"}
{"smiles": "CN1CCN(Cc2occc(=O)c2O)CCN(C)CCN(Cc2occc(=O)c2O)CC1", "growth": "111% and 87.9%"}
{"smiles": "CNCCCOc1c(Br)cc(CCNC(=O)/C(Cc2cc(Br)c(OC)c(Br)c2)=N/O)cc1Br", "growth": "3.11% (active)"}
{"smiles": "O=S(=O)(Nc1cc(Cl)cc(Cl)c1)c1ccc(-c2cnc(C3CC3)o2)cc1", "growth": "2.06% (active)"}
{"smiles": "COc1cc2nc(N3CCC[C@H](NC4=CC(=O)c5ccccc5C4=O)C3)nc(N)c2cc1OC", "growth": "-55.9% (active)"}
{"smiles": "CCCCCCCC/C=C\\CCCCCCCCOc1ccc(CC(=O)NCC[N+]2(C)CCOCC2)cc1", "growth": "43.9%"}
{"smiles": "C#C[C@]1(O)CC[C@H]2[C@@H]3CC=C4c5nc(Nc6ccccc6[N+](=O)[O-])sc5CC[C@]4(C)[C@H]3CC[C@@]21C", "growth": "70.7%"}
{"smiles": "COc1ccc(/C(=C/c2cc(OC)c(OC)cc2[N+](=O)[O-])C(=O)O)cc1", "growth": "111%"}
{"smiles": "N[C@@H]1CCN(C(=O)c2cc3cc(Cl)c(F)c(F)c3[nH]2)C1", "growth": "81.6%"}
{"smiles": "O=C1/C(=C/c2ccc(O)cc2)COc2ccc(O)c(O)c21", "growth": "-2.18% (active)"}
{"smiles": "O=C(Nc1ccccc1Cl)c1cnc2ccc(C3CCNCC3)cn12", "growth": "63.3%"}
{"smiles": "Cc1ccc(/C=C/C(=O)C(=O)/C=C/c2ccc(C)cc2)cc1", "growth": "110%"}
{"smiles": "CCOC(=O)C1=C(C)c2ccc(OC)c(OC)c2C1", "growth": "99.4%"}
{"smiles": "OCC1OC(O)C(O)C(O)C1O", "note": "(stereo not given)", "growth": "121%"}
{"smiles": "COc1ccc(Nc2nc(SCC(C)C)nc(-c3ccc(F)cc3)c2C#N)cc1", "growth": "32.6%"}
